{"source": "PubChem BioAssay", "note": "The list shows a part of the results. Activity calls are given as the source filed them.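 The calls were made as follows: active = reconfirmed compounds whose average cytotoxicity reaches 50% or more; inactive = the rest.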"}
{"assay": "PPC-1 cell viability loss – ATP content luminescence, cytotoxicity control for TRAIL apoptosis potentiator project, confirmation (AID 1447);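 also: 0% = DMSO-treated cells and 100% = wells holding medium but no cells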", "conditions": "PPC-1 viability, ATPlite luminescence, overnight; at 5 µM; hits give high values"}
{"molecule": "O=C(Oc1ccc(-c2nc(-c3ccccn3)no2)cc1)c1ccccc1", "cytotoxicity": "44.9% (inactive)"}
{"molecule": "COc1cc(SC)ccc1C(=O)Nc1nc(C)cs1", "cytotoxicity": "95.8% (active)"}
{"molecule": "COc1ccc(-c2nc(-c3ccccc3)no2)c(OC)c1", "cytotoxicity": "69.6% (active)"}
{"molecule": "O=c1oc(/C=C/c2ccccc2)nc2ccccc12", "cytotoxicity": "57.5% (active)"}
{"molecule": "Cc1ccc(-c2nc3ccccc3[nH]2)cc1N", "cytotoxicity": "49.3% (inactive)"}
{"molecule": "CC(=O)c1sc(NC(=O)c2ccc(C)cc2)nc1C", "cytotoxicity": "52.3% (active)"}
{"molecule": "COc1ccc(C(=O)Nc2ccccc2C(=O)N/N=C/c2ccc(O)c(OC)c2)cc1", "cytotoxicity": "96.5% (active)"}
{"molecule": "COc1cc(SC)ccc1C(=O)Nc1cc(C)ccn1", "cytotoxicity": "53.4% (active)"}
{"molecule": "O=C(/C=C/c1ccc(Cl)c([N+](=O)[O-])c1)c1ccc(O)cc1", "cytotoxicity": "4.1% (inactive)"}
{"molecule": "Cn1c(-c2ccco2)nc2cc3ccccc3cc21", "cytotoxicity": "89.1% (active)"}
{"molecule": "CCC(C)Cn1c(O)cc2nn(-c3nc4ccccc4s3)c(=O)c-2c1C", "note": "(stereo not given)", "cytotoxicity": "53.8% (active)"}
{"molecule": "Clc1ccc(-c2cc(-c3ccccn3)on2)c(Cl)c1", "cytotoxicity": "89.7% (active)"}
{"molecule": "Clc1ccc2nc(-c3ccccc3)nc(C(Cl)Cl)c2c1", "cytotoxicity": "76.5% (active)"}
{"molecule": "Cn1c(=NC(=O)c2cnccn2)sc2ccccc21", "cytotoxicity": "50.8% (active)"}
{"molecule": "COc1cccc(/C=C/c2ccc3ccccc3n2)c1OC(C)=O", "cytotoxicity": "74.4% (active)"}
{"molecule": "Cc1ccc(-c2cc(C(=O)N/N=C/C=C/c3ccco3)c3ccccc3n2)cc1C", "cytotoxicity": "56.4% (active)"}
{"molecule": "Cc1ccc(-c2cn3cc(C)ccc3n2)cc1", "cytotoxicity": "85.8% (active)"}
{"molecule": "O=C(Nc1ccc(NC(=O)c2cccs2)cn1)c1ccco1", "cytotoxicity": "42.1% (inactive)"}
{"molecule": "Cc1nc2cc(NC(=O)Nc3cccc(F)c3)ccc2n1C", "cytotoxicity": "51.2% (active)"}
{"molecule": "COc1ccc(-c2cn3ccc(C)cc3n2)cc1", "cytotoxicity": "89.4% (active)"}
